# High-throughput results deposited in PubChem BioAssay by National Center for Advancing Translational Sciences (NCATS).
# Rows were chosen to be rich in hits. Some 11% of all compounds tested hit in one or more screens of this group.
# Pf growth 96h = P. falciparum growth inhibition at 96 hours. P. falciparum luciferase reporter growth, 96 h. Potency, µM (doses to about 28.7 µM), without a hit: at the top dose activity change, negative = inhibition, most hits filed as inhibitors. 320,000 tested, 6.9% active
#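 Compounds incubated with erythrocytes infected by luciferase-expressing P. falciparum (2% hematocrit, 0.05% parasitemia final) for 96 hours, 37 C in 5% CO2. Growth inhibition scored as decreased luciferase luminescence.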
# AMA1 RON2 block = inhibitors of Plasmodium falciparum AMA1-RON2 interaction; Potency, µM (highest dose often 58.2 µM), without a hit: top-dose activity change, negative = inhibition, actives largely listed as inhibitors; 360,000 tested, 0.2% active; AlphaScreen AMA1-biotinylated RON2 peptide binding;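 note: 0% = vehicle wells and -100% = peptide control; nearly all actives have a fitted effect of over 45% in size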
#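 AMA1 (3D7) with his tag at 25 nM final met compounds first, then biotinylated RON2 peptide at 25 nM; detection used donor plus acceptor beads, 10 µg/mL apiece, read by AlphaScreen after 30 min at room temperature.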
# HCV inh = blocks hepatitis C virus; AID 651820; Potency, µM (series often up to 41.8 µM), for the others: at the highest dose activity change, negative = inhibition, hits mostly inhibitors; 340,000 tested, 3.4% active; Huh7.5.1 HCVcc-Cre infection, luciferase reporter, 44 h
#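 Cells seeded at 1,000/well and cultured 4 h, then compounds added followed by HCVcc-Cre virus (~0.5 moi). After 44 h further culture, luciferase substrate was added, plates held 15 min at room temperature, and luminescence read for 15 sec.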
# Pf growth 48h = P. falciparum growth inhibition at 48 hours (one generation); P. falciparum luciferase growth in erythrocytes, 48 h; Potency, µM (titrated, usually from 28.7 µM), inactives show top-dose activity change, negative = inhibition, actives largely listed as inhibitors; 310,000 tested, 5.9% active
#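 Parasite viability was followed by luminescence of a genomically integrated firefly luciferase. Cultures held 0.1% parasitemia at 2% hematocrit (final), incubated under 5% CO2 at 37 C.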
# * = called active by the depositor; u = inconclusive; x = no result shown; [ ] = remark or other dose. Calls come from the whole dose curve; as a rule, active = well fitted curve in the direction sought with a large enough effect; inconclusive = small, poorly fitted or top-dose-only effect, or another doubt; inactive = no such curve, though single readings can be large; an effect the other way counts as inactive or inconclusive. Unless noted, % is set by controls: 0 for no effect and ±100 for the full control effect; potency is the fitted concentration of half-maximal effect.
SMILES,Pf growth 96h,AMA1 RON2 block,HCV inh,Pf growth 48h
Cc1ccc(OCCn2c(=S)[nH]c3ccccc32)c(C(C)C)c1,46%,51%,u,12µM*
Cc1cc(C)n(-c2ccc(C(=O)Nc3cccc(S(=O)(=O)N(C)C)c3)cc2)n1,u,-30%,5µM*,-30%
CC1(C)CC(Cc2ccc(C(F)(F)F)cn2)N(C(=O)OC(C)(C)C)C1 (stereo not given),x,4%,x,x
O=C1CC(N2CCN(Cc3ccc4c(c3)OCO4)CC2)C(=O)N1Cc1ccc(N2CCCC2=O)cc1 (stereo not given),9.3µM*,-10%,-15%,u
COc1cccc(C(=O)NNC(=O)c2ccc(NS(=O)(=O)c3cccs3)cc2)c1OC,2.1µM*,16%,-5%,2.9µM*
COc1ccc(C2=NN(C(=O)CSc3ncccn3)C(c3ccc(OC)cc3)C2)cc1 (stereo not given),u,-15%,-13%,10µM*
C1CCCCCC(NCCN2CCNCC2)CCCCC1,u,-5%,1.3µM*,u
CCN1CCN(c2ccc(S(=O)(=O)N3CCOCC3)cc2NC(=O)/C=C/c2ccc(C)cc2)CC1,u,11%,-21%,-98%
COc1ccc(Oc2coc3cc(OC(=O)/C=C/c4ccc(F)cc4)ccc3c2=O)cc1,4.1µM*,-14%,32%,u
CSc1nc2ccccc2n1Cc1c(Cl)cccc1Cl,12µM*,-4%,u,x
CC1(C)C[C@H]2C=C(C=O)[C@]3(C=O)C[C@]3(C)[C@H]2C1,u,12%,3.2µM*,u
CC(=O)N1N=C2c3ccccc3CCC2C1c1ccc(F)cc1 (stereo not given),u,-3%,-8%,0%
COc1ccc2c(c1)OC[C@H]1[C@H]2N2C(=O)CN(CC3CCCO3)C(=O)[C@@]2(C)[C@H]1c1ccccc1 (stereo not given in full),u,18%,17%,u
CCOc1ccc(CNC(=O)C2CCN(S(=O)(=O)c3ccc4c(c3)CCCC(=O)N4)CC2)cc1,9.3µM*,5%,-20%,9.3µM*
O=C(O)c1cc(O)c2c(c1)[C@@H]([C@H]1c3cc(C(=O)O)cc(O)c3C(=O)c3c(O[C@@H]4O[C@H](CO)[C@@H](O)[C@H](O)[C@H]4O)cccc31)c1cccc(O[C@@H]3O[C@H](CO)[C@@H](O)[C@H](O)[C@H]3O)c1C2=O,x,1.4µM*,15%,x
CN1CCC(OC(c2ccccc2)c2ccccc2)CC1,u,-6%,-27%,-17%
CSc1ccccc1OCc1cc(C(=O)NC2CCOC(C)(C)C2)no1 (stereo not given),u,9%,x,-30%
O=S(=O)(Nc1cccc2cccnc12)c1ccc(S(=O)(=O)N2CCCC2)cc1,u,97%,2.8µM*,10µM*
Cc1cnc(CNC(=O)C2CCC(=O)N(CCc3ccc(Cl)cc3)C2)cn1 (stereo not given),u,9%,10%,-7%
COc1ccccc1-c1nn(-c2ccccc2)cc1C(=O)N1CCN(C(=O)c2ccco2)CC1,-28%,-5%,-1%,u
CC(C)(C)c1ccc(C(=O)c2c[nH]c(C(=O)NCCc3ccccn3)c2)cc1,u,5%,1%,10µM*
O=C(CSc1nnnn1C1CCCCC1)Nc1nc2c(s1)CCCC2,-17%,-19%,-28%,u
COc1ccc(N(C)S(=O)(=O)c2cccc(C(=O)NCc3ccc4c(c3)OCO4)c2)cc1,-22%,1%,u,-45%
OCCC1CN(Cc2c(F)cccc2Cl)CCN1C1CCCC1 (stereo not given),13µM*,1%,0%,-5%
O=C(c1ccc(CS(=O)(=O)c2ccc(Br)cc2)o1)N1CCN(c2ncccn2)CC1,1.9µM*,-8%,-8%,x
SMILES,Pf growth 96h,AMA1 RON2 block,HCV inh,Pf growth 48h
Cc1cc(C)c(C)c(C(=O)CSc2nnc(-c3ccc4[nH]c(C)c(C)c4c3)o2)c1C,u,6%,u,13µM*
CC(C)(C)c1cc(Cl)ccc1OCCn1ccnc1,u,u,-10%,5.9µM*
Cc1cc(-c2ccccc2)nc(Cl)c1C#N,101%,64%,5%,19%
COCCn1nnnc1CN1CCSCC1,-89%,-8%,16%,-2%
COc1ccc2nc(NC(=O)Cn3cnc4ccccc4c3=O)sc2c1,50%,-17%,17%,35%
O=C(CSc1ccccc1F)NC(=O)NC1CCCC1,x,-7%,x,x
OC(COc1ccc(F)cc1)CN1CCN(CC(O)COc2ccc(F)cc2)CC1 (stereo not given),18%,-1%,32µM*,-18%
Cc1c(C(=O)N(C)CC(=O)Nc2cccc(F)c2)oc2c(Cl)cccc12,1.5µM*,-6%,u,2.6µM*
CN(C)CCCN1C(=O)c2oc3ccc(Cl)cc3c(=O)c2C1c1cccnc1 (stereo not given),u,9%,1%,u
